Laboratory results published in PubChem BioAssay (NCI).
This is part of a sample that, as a whole, favours compounds with a hit. Of some 79,000 tested, about 15% had one in any assay. Values without a mark were called inactive. Activity calls are given as the source filed them. No stated cut-off is given here; in the data, active means growth inhibition above about 70%; inactive means the rest.

Test: NCI Yeast Anticancer Drug Screen. Data for the mec2-1 strain (AID 157)
Conditions: S. cerevisiae mec2-1 strain, at 100.0 µM, hits give high values
Outline: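 Cells of the genetically defined mec2-1 yeast strain are incubated with test compound. Inhibition of growth is calculated against vehicle-treated controls.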

| Structure (SMILES) | growth inhibition |
| --- | --- |
| NC(=S)N/N=C\c1nccc2ccccc12 | 99% (active) |
| Clc1cccc(C(Nc2nncs2)Nc2nncs2)c1Cl | 51% |
| O=C(OCC=C1CCCC1)c1cc([N+](=O)[O-])cc([N+](=O)[O-])c1 | 98% (active) |
| O=C(Nc1ccccc1)C(=O)C(C(=O)c1ccccc1)C(c1ccccc1)c1ccccc1 (centres undefined) | 35% |
| N#CN1C2CCC1CC(=O)C2 | -36% |
| COc1ccccc1C(=O)OCC1CCCN2CCCCC12 (centres undefined) | 98% (active) |
| CCNc1nnc(CSc2nc(-c3ccccc3)c(-c3ccccc3)[nH]2)s1 | 77% (active) |
| O=C1c2ccccc2-c2n[nH]c3cccc1c23 | 46% |

Test: NCI Yeast Anticancer Drug Screen. Data for the rad14 strain (AID 159);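 further: 0% = growth of vehicle-treated control cultures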
Conditions: S. cerevisiae rad14 strain growth inhibition; at 1.2 µM; hits give high values
Outline: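 Yeast cells carrying a defined DNA-repair defect were exposed to compounds, and growth inhibition was calculated relative to vehicle-treated control cultures.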

| Structure (SMILES) | growth inhibition |
| --- | --- |
| CCC/C(Cl)=N\OC(=O)Nc1cccc(C(F)(F)F)c1 | 12% |
| [O-][n+]1c2ccc(O)cc2nc2ccc(Cl)cc21 | 0% |
| Clc1ccccc1C1OC1c1ccccc1Cl (centres undefined) | -46% |
| c1ccc2c(c1)c1ncccc1c1nccnc21 | 3% |
| CC(=O)Nc1ccc2c(c1)C(=Nc1ccc(C(=O)O)cc1)c1ccccc1-2 | -2% |
| COc1ccc(OC)c2cc3ccccc3cc12 | -4% |
| COc1cc(C2c3cc4c(cc3OC(NNc3ccccc3)C2C)OCO4)cc(OC)c1OC (centres undefined) | -2% |
| O=C1c2cc([N+](=O)[O-])ccc2-c2cccc(F)c21 | 5% |
| CCCCCCCCCCCC(=O)N(C)C | 7% |
| CCCCCCCCCCCC1=C(O)C(=O)C=C(O)C1=O | 2% |
| Cc1ccc(CSC(N)=Nc2ccccc2)cc1C | -22% |
